# PubChem BioAssay (EPA / NIEHS)
# Inconclusive results are not listed. Calls of active or inactive are those of the source. Rule for the calls, unless noted: active = hit-call score of the fitted dose curve at least 0.9, where 1 is the maximum; inconclusive = response in the unintended direction; inactive = score below 0.9.
# Tests used:
# [1] = ATG_ERE_CIS: Attagene CIS-FACTORIAL HepG2 Assay for Estrogen Response Element (ERE) (AID 2282940; active = hit-call score of the fitted dose curve at least 0.9, where 1 is the maximum; inactive = score below 0.9); settings: HepG2 ERE cis-reporter, Attagene RNA transcript; actives raise or lower the signal
# Outline: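 After 24 h compound treatment, RNA from transfected HepG2 cells was reverse-transcribed, reporter cDNA PCR-amplified, FAM-labelled, HpaI-cut and resolved by capillary electrophoresis. ERE-driven cis reporter transcripts reflect endogenous factors; gain or loss scored against DMSO.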
# [2] = molecular target: Bile acid receptor (Homo sapiens) (UniProt Q96RI1); assay: ATG_IR1_CIS: Attagene CIS-FACTORIAL HepG2 Assay for human Nuclear Receptor Subfamily 1 Group H Member 4 (NR1H4), IR1 submotif (AID 2282946; active = hit-call score of the fitted dose curve at least 0.9, where 1 is the maximum; inactive = score below 0.9); settings: IR1 reporter transcription, actives raise or lower the signal
# Outline: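 Transient MRTU transfection, HepG2; 24 h dosing; RNA → RT-PCR → 6-FAM primer extension → HpaI digest → capillary electrophoresis fluorescence. Gain/loss of signal fitted relative to DMSO.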
# [3] = molecular target: Nuclear receptor subfamily 1 group I member 3 (Homo sapiens) (UniProt Q14994); assay: ATG_CAR_TRANS: Attagene TRANS-FACTORIAL HepG2 Assay for human Constitutive Androstane Receptor (CAR) (AID 2282969); settings: HepG2 Attagene TRANS-FACTORIAL CAR reporter;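 note: activators raise reporter mRNA above DMSO so AC50 marks induction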
# Outline: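 HepG2 cells transiently transfected with multiplexed GAL4-UAS reporter units expressing chimeric NR-Gal4 proteins; compound exposure 24 h. Reporter mRNA measured by RT-PCR, 6-FAM labelling, HpaI digestion and capillary electrophoresis; gain-of-signal fitted against DMSO baseline.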
# [4] = molecular target: Glucocorticoid receptor (Homo sapiens) (UniProt P04150); assay: ATG_GR_TRANS: Attagene TRANS-FACTORIAL HepG2 Assay for human Glucocorticoid Receptor (GR) (AID 2282978); settings: HepG2 Attagene TRANS GR reporter, mRNA transcription;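 note: activators score as hits since higher reporter transcript over DMSO is fitted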
# Outline: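 HepG2 cells transiently transfected with GAL4-UAS reporter units and exogenous GR-Gal4 chimera, dosed 24 h. Reporter mRNA by RT-PCR, FAM labeling, HpaI digest and capillary electrophoresis; gain-of-signal fit versus DMSO.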
# [5] = molecular target: Oxysterols receptor LXR-beta (Homo sapiens) (UniProt P55055); assay: ATG_LXRb_TRANS: Attagene TRANS-FACTORIAL HepG2 Assay for human Liver X Receptor beta (LXRb) (AID 2282981); settings: HepG2 Attagene TRANS GAL4-LXRb reporter, mRNA
# Outline: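 HepG2 cells transiently transfected with multiple reporter transcription units carrying chimeric NR-Gal4 proteins acting on GAL4-UAS reporters; compound exposure 24 h. Reporter mRNA quantified by RT-PCR, 6-FAM labelling, HpaI digestion and capillary electrophoresis; gain of signal versus DMSO.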
# [6] = molecular target: Hepatocyte nuclear factor 4-alpha (Homo sapiens) (UniProt P41235); assay: ATG_HNF4a_TRANS: Attagene TRANS-FACTORIAL HepG2 Assay for human Hepatocyte Nuclear Factor 4 alpha (HNF4a) (AID 2282982); settings: HepG2 HNF4a transactivation reporter, mRNA readout
# Outline: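 HepG2 cells transiently transfected with multiplexed GAL4-UAS reporter units responsive to chimeric NR-GAL4 proteins; compound exposure 24 h. Reporter mRNA quantified by RT-PCR, 6-FAM labelling, HpaI digestion and capillary electrophoresis; gain of signal versus DMSO baseline.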
# [7] = molecular target: human Peroxisome Proliferator-activated Receptor delta (PPARd), PPARD (gene 5467) (UniProt Q03181); assay: ATG_PPARd_TRANS: Attagene TRANS-FACTORIAL HepG2 Assay for human Peroxisome Proliferator-activated Receptor delta (PPARd) (AID 2283002)
# Outline: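 HepG2 cells transiently transfected with multiplexed GAL4-UAS reporter units and exogenous chimeric NR-Gal4 proteins; 24 h compound exposure. Reporter mRNA measured by RT-PCR, 6-FAM labelling, HpaI digestion and capillary electrophoresis; gain of signal versus DMSO.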
# [8] = molecular target: human RAR-related Orphan Receptor beta (RORb), RORB (gene 6096) (UniProt Q92753); assay: ATG_RORb_TRANS: Attagene TRANS-FACTORIAL HepG2 Assay for human RAR-related Orphan Receptor beta (RORb) (AID 2283010)
# Outline: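 HepG2 cells were transiently transfected with multiplexed GAL4-UAS reporter units expressing chimeric nuclear receptor–GAL4 proteins, then dosed for 24 h. Reporter mRNA was quantified by RT-PCR with fluorescent labelling and capillary electrophoresis; gain of signal was fitted relative to DMSO.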
# [9] = CCTE_Harrill_HTTr_CellCount_MCF7: CCTE's Cell Proliferation Assessment for the High-Throughput Transcriptomics (HTTr) Platform, Harrill Lab (AID 2284012);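 note: cells exposed to compound for six hours; intended direction is loss of nuclei count meaning fewer cells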
# Outline: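 MCF-7 cells were exposed for 6 h to an eight-point dilution series; Hoechst-labeled nuclei were counted by high content imaging. Curves were fitted bidirectionally against DMSO as negative control and baseline, with signal loss indicating reduced cell count.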
# [10] = ACEA_ER_AUC_viability: ACEA Biosciences xCELLigence Real-Time Cell Analysis on Estrogen Receptor Agonism for Viability (AID 2283782);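 note: continuous compound exposure with impedance area under curve over 80 h; hit means loss of impedance signal meaning reduced cell growth or viability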
# Outline: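 T-47D human breast cells in phenol red-free RPMI1640 with 10% charcoal-stripped FBS were dosed with an 8-point 1:4 dilution series from 100 uM top final concentration, in duplicate. Impedance-based growth was followed for 80 h; AUC analysed versus DMSO.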
# [11] = molecular target: Cellular tumor antigen p53 (Homo sapiens) (UniProt P04637); assay: TOX21_p53_BLA_p2_ratio: Tox21 HCT-116 p53 Agonism Beta-lactamase Assay, Ratio, Phase 2 (AID 2283592)
# Outline: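 HCT-116 cells with p53-responsive beta-lactamase reporter, 4000 cells/well, preincubated 5 h, then compound in DMSO (217-fold dilution) for 16 h at 37C. CCF4-AM substrate 2 h at room temperature; 460/530 nm emission ratio fitted upward versus DMSO.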
# [12] = molecular target: Cellular tumor antigen p53 (Homo sapiens) (UniProt P04637); assay: TOX21_p53_BLA_p3_ratio: Tox21 HCT-116 p53 Agonism Beta-lactamase Assay, Ratio, Phase 3 (AID 2283596)
# Outline: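 HCT116 p53-bla cells (4000/well) given compound in DMSO (217-fold dilution) after 5 h, incubated 16 h at 37C. CCF4-AM substrate 2 h at room temperature; 460/530 nm emission ratio, gain fitted against DMSO.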
# [13] = TOX21_p53_BLA_p4_viability: Viability Assessment in the Tox21 HCT-116 p53 Agonism Beta-lactamase Assay, Phase 4 (AID 2283597);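 note: hits lower the luminescence signal meaning cytotoxicity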
# Outline: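 HCT-116 p53-bla cells, 4000/well, dosed after 5 h attachment and incubated 16 h at 37 °C, 5% CO2. Viability from CellTiter-Glo ATP luminescence after 30 min at room temperature, taken after the beta-lactamase read; loss of signal indicates cytotoxicity.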
# [14] = molecular target: Cellular tumor antigen p53 (Homo sapiens) (UniProt P04637); assay: TOX21_p53_BLA_p5_ratio: Tox21 HCT-116 p53 Agonism Beta-lactamase Assay, Ratio, Phase 5 (AID 2283599)
# Outline: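 HCT-116 cells carrying a p53-inducible beta-lactamase reporter were seeded at 4000 cells/well and dosed after 5 h with compound in DMSO (217-fold dilution). After 16 h at 37C, CCF4-AM substrate was added for 2 h, and the 460/530 nm emission ratio was scored as gain-of-signal versus DMSO.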
# [15] = molecular target: Cellular tumor antigen p53 (Homo sapiens) (UniProt P04637); assay: TOX21_p53_BLA_p4_ratio: Tox21 HCT-116 p53 Agonism Beta-lactamase Assay, Ratio, Phase 4 (AID 2283601)
# Outline: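 HCT116 cells carrying an inducible beta-lactamase reporter were plated at 4000 cells/well, rested 5 h, then exposed to compounds in DMSO (217-fold dilution) for 16 h at 37C. CCF4-AM substrate was loaded 2 h at room temperature; 460/530 nm emission ratio scored gain-of-signal versus DMSO.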
# [16] = molecular target: Oxysterols receptor LXR-alpha (Homo sapiens) (UniProt Q13133); assay: ATG_LXRa_TRANS: Attagene TRANS-FACTORIAL HepG2 Assay for human Liver X Receptor alpha (LXRa) (AID 2282980); settings: HepG2 Attagene TRANS reporter, LXRa transactivation
# Outline: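 HepG2 cells transiently transfected with GAL4-UAS reporter units for chimeric NR-Gal4 proteins, exposed to chemicals for 24 h. Reporter mRNA quantified by RT-PCR and capillary electrophoresis; gain of signal fitted relative to DMSO.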
# [17] = molecular target: human RAR-related Orphan Receptor gamma (RORg), RORC (gene 6097) (UniProt P51449); assay: ATG_RORg_TRANS: Attagene TRANS-FACTORIAL HepG2 Assay for human RAR-related Orphan Receptor gamma (RORg) (AID 2283011)
# Outline: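 HepG2 cells transiently transfected with GAL4-UAS reporter units and chimeric RORg-Gal4 construct; after 24 h chemical exposure, reporter mRNA measured by RT-PCR with fluorescent capillary electrophoresis, gain of signal fitted against DMSO.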
# [18] = TOX21_p53_BLA_p2_viability: Viability Assessment in the Tox21 HCT-116 p53 Agonism Beta-lactamase Assay, Phase 2 (AID 2283591);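 note: compound exposure lasted 16 h at 37 °C; actives lower the ATP signal meaning cytotoxicity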
# Outline: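 HCT-116 p53-bla cells (4000/well) rested 5 h at 37C, then received compounds in DMSO (217-fold dilution) for 16 h at 37C, 5% CO2. After the CCF4 read, CellTiter-Glo was added; ATP luminescence was read after 30 min at room temperature.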
# [19] = TOX21_p53_BLA_p3_viability: Viability Assessment in the Tox21 HCT-116 p53 Agonism Beta-lactamase Assay, Phase 3 (AID 2283593);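 note: cells exposed to compound for 16 h before reading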
# Outline: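 HCT-116 cells (4000/well) rested 5 h at 37C, then got DMSO compounds by pin tool (217-fold dilution) for 16 h at 37C, 5% CO2. After the bla read, CellTiter-Glo was added and luminescence read at 30 min, room temperature.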
# [20] = ATG_XTT_Cytotoxicity: Cytotoxicity Assessment in the Attagene TRANS-FACTORIAL HepG2 Assay (AID 2283584)
# Outline: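 HepG2 cells transiently transfected with GAL4-UAS multiple reporter units, dosed 24 h; cytotoxicity read by XTT as loss of signal versus DMSO baseline.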
# Sequence of Glucocorticoid receptor (Homo sapiens) (P04150 whole entry, looked up, the tested form may be a part): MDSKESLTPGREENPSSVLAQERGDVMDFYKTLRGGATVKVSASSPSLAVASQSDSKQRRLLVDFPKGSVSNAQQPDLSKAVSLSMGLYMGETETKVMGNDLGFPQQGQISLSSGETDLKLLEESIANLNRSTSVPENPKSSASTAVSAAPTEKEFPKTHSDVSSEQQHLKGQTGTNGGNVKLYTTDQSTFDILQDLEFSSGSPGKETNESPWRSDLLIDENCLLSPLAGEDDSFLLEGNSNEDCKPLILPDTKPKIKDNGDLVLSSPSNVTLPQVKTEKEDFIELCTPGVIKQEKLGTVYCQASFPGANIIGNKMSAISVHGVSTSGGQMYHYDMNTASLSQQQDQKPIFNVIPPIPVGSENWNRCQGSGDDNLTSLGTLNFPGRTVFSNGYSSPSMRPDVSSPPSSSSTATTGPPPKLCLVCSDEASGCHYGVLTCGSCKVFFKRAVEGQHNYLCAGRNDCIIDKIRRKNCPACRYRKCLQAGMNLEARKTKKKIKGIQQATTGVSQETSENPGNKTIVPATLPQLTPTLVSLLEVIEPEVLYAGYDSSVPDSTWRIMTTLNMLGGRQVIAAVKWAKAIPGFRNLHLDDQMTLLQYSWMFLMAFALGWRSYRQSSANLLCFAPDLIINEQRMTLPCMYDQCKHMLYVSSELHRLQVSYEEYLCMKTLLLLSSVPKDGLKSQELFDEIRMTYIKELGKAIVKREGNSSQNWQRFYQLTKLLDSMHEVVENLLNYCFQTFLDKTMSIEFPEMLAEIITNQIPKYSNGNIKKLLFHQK
# Sequence of Nuclear receptor subfamily 1 group I member 3 (Homo sapiens) (Q14994 whole entry, looked up, the tested form may be a part): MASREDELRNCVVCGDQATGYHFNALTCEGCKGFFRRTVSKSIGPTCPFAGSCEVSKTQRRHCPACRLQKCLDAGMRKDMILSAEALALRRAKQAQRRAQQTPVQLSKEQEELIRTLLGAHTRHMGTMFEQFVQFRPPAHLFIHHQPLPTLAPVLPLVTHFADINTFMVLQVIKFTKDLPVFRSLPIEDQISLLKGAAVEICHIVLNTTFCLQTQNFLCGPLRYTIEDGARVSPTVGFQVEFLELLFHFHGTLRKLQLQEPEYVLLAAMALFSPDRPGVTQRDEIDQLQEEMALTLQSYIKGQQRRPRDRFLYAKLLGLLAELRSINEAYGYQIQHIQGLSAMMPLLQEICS
# Sequence of Bile acid receptor (Homo sapiens) (Q96RI1 whole entry, looked up): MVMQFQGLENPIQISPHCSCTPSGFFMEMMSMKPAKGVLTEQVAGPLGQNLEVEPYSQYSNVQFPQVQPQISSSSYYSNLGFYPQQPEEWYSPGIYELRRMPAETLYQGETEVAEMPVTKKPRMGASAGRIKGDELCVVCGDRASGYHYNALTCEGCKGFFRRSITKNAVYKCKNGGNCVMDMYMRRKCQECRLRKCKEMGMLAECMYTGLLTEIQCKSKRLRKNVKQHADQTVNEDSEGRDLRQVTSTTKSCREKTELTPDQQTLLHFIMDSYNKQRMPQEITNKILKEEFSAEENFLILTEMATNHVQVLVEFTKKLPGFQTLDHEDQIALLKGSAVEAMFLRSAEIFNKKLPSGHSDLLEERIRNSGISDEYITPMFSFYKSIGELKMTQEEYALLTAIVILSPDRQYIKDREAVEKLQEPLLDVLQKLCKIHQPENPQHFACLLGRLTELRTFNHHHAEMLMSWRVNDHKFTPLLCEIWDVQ
# Sequence of Hepatocyte nuclear factor 4-alpha (Homo sapiens) (P41235 whole entry, looked up, the tested form may be a part): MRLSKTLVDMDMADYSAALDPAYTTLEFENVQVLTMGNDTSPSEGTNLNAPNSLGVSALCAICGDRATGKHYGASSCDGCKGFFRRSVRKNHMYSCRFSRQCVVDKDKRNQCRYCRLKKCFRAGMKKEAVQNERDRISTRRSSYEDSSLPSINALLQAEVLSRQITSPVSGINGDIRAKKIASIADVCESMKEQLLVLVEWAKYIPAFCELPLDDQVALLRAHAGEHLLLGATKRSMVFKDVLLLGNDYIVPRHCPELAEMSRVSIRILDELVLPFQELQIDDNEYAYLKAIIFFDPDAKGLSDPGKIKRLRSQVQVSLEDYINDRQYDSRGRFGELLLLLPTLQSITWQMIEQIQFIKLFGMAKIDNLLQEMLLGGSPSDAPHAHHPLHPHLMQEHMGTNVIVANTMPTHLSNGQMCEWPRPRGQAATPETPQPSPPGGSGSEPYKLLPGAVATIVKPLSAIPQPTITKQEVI
# Sequence of human RAR-related Orphan Receptor beta (RORb), RORB (gene 6096) (Q92753 whole entry, looked up, the tested form may be a part): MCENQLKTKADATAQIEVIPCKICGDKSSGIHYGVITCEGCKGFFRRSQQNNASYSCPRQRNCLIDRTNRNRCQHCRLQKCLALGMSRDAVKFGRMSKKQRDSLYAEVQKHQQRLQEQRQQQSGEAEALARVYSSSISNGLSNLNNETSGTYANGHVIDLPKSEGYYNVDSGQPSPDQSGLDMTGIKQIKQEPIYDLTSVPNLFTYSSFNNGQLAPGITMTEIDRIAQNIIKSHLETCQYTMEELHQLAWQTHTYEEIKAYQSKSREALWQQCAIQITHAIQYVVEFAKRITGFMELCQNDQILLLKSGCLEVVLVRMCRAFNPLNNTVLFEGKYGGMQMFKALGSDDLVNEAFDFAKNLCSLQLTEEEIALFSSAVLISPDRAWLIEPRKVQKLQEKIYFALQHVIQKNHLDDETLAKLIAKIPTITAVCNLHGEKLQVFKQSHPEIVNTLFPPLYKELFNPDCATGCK
# Sequence of human Peroxisome Proliferator-activated Receptor delta (PPARd), PPARD (gene 5467) (Q03181 whole entry, looked up, the tested form may be a part): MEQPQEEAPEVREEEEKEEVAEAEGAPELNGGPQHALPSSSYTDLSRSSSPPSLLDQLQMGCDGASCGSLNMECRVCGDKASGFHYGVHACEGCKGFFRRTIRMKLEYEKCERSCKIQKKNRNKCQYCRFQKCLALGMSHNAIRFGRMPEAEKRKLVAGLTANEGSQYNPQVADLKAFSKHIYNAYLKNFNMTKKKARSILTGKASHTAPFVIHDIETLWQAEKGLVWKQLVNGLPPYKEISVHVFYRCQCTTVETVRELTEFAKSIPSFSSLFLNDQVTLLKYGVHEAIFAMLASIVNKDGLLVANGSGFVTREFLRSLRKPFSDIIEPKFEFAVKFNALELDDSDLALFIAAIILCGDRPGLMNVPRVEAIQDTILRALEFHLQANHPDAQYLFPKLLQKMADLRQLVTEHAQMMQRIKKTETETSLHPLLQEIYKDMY
# Sequence of Cellular tumor antigen p53 (Homo sapiens) (P04637 whole entry, looked up): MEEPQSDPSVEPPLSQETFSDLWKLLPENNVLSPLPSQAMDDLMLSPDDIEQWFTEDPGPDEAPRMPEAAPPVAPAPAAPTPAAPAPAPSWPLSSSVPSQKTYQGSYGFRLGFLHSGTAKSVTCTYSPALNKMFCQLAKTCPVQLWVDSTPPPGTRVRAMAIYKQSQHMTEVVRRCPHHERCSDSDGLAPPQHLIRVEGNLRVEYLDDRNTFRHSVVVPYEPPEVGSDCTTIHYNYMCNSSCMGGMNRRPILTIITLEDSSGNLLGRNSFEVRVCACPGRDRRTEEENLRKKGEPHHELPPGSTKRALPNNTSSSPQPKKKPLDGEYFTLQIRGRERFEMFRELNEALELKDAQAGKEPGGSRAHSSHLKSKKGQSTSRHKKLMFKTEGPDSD
# Sequence of Oxysterols receptor LXR-beta (Homo sapiens) (P55055 whole entry, looked up, the tested form may be a part): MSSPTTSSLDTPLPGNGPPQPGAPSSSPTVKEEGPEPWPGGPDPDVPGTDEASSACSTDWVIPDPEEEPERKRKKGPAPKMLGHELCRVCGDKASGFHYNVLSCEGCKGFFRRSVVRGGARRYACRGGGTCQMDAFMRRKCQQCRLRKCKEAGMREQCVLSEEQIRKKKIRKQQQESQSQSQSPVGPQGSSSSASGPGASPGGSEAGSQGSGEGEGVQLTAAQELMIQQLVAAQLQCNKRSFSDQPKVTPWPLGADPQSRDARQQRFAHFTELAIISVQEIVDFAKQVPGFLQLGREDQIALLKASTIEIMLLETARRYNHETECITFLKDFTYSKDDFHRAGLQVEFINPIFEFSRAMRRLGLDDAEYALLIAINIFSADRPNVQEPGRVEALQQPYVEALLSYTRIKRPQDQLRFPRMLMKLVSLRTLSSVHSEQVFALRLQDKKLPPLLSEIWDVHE
# Sequence of Oxysterols receptor LXR-alpha (Homo sapiens) (Q13133 whole entry, looked up, the tested form may be a part): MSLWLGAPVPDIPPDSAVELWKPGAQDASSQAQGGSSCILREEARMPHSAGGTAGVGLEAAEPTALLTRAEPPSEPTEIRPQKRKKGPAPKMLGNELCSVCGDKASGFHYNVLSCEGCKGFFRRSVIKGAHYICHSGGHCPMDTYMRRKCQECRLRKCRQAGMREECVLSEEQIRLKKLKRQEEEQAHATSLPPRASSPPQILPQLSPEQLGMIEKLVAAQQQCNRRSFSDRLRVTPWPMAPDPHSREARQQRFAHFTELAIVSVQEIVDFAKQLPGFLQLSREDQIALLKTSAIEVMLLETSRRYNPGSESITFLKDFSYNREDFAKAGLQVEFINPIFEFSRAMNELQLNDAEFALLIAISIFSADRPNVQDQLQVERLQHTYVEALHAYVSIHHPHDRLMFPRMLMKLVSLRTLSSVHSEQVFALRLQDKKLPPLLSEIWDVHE
# Sequence of human RAR-related Orphan Receptor gamma (RORg), RORC (gene 6097) (P51449 whole entry, looked up, the tested form may be a part): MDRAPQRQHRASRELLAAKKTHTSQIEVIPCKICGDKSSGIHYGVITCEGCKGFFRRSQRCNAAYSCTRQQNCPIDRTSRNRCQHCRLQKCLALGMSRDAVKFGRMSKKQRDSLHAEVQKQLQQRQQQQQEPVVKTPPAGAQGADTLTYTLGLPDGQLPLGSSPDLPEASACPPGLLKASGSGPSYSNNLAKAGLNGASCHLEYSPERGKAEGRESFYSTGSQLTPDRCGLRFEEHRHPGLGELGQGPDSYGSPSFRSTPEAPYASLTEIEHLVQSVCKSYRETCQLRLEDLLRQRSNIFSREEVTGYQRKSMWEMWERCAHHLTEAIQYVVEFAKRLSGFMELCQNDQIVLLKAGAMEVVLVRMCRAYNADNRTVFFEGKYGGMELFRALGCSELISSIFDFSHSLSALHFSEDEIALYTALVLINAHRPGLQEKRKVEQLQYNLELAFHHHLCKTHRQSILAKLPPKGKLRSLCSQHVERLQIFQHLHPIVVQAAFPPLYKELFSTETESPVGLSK
structure (smiles),measurement,setting,value
CNC(=O)Oc1cc(C)c(SC)c(C)c1,AC50,[1],26.5 µM (active)
same,outcome,[2],inactive
same,outcome,[3],inactive
same,outcome,[4],inactive
same,outcome,[5],inactive
same,outcome,[6],inactive
same,outcome,[7],inactive
same,outcome,[8],inactive
same,outcome,[9],inactive
Clc1ccc(-c2ccccc2)cc1,AC50,[1],55.7 µM (active)
same,outcome,[2],inactive
same,outcome,[3],inactive
same,outcome,[4],inactive
same,outcome,[7],inactive
same,outcome,[10],inactive
same,outcome,[9],inactive
O=C(O)c1cc[c]([Hg][Cl])cc1,outcome,[1],inactive
same,outcome,[2],inactive
same,outcome,[5],inactive
same,outcome,[6],inactive
same,AC50,[7],49.3 µM (active)
same,outcome,[8],inactive
same,outcome,[11],inactive
same,outcome,[12],inactive
same,outcome,[13],inactive
same,outcome,[14],inactive
same,outcome,[15],inactive
ClCCCCCCCl,outcome,[16],inactive
same,outcome,[5],inactive
same,outcome,[8],inactive
same,outcome,[17],inactive
CCC(C)c1cc([N+](=O)[O-])cc([N+](=O)[O-])c1OC(=O)C=C(C)C (configuration not stated),AC50,[2],26.5 µM (active)
same,outcome,[3],inactive
same,outcome,[4],inactive
same,outcome,[6],inactive
same,outcome,[7],inactive
same,outcome,[18],inactive
same,AC50,[11],13.8 µM (active)
same,outcome,[19],inactive
same,AC50,[12],13.9 µM (active)
same,AC50,[13],13.2 µM (active)
same,AC50,[14],10.3 µM (active)
same,AC50,[15],14.3 µM (active)
C[N+](C)(C)CC(=O)O,outcome,[1],inactive
same,outcome,[16],inactive
same,outcome,[6],inactive
same,outcome,[7],inactive
same,outcome,[8],inactive
same,outcome,[17],inactive
same,outcome,[20],inactive
same,AC50,[10],25.6 µM (active)
same,outcome,[9],inactive
